Compound activity deposited in PubChem by National Center for Advancing Translational Sciences (NCATS).
TRHR PAM – qHTS for Small Molecule Agonists and Allosteric Enhancers of Human TRH Receptor: Primary Screen for Enhancers; TRHR cells, fluo-8 calcium fluorescence, EC20 TRH enhancement; actives 0.66% (n = 360,000); enhancement, % at 2 µM; Thyrotropin-releasing hormone receptor (Homo sapiens), P34981; in the data active = enhancement above about 30%
Target sequence (P34981 whole entry, looked up): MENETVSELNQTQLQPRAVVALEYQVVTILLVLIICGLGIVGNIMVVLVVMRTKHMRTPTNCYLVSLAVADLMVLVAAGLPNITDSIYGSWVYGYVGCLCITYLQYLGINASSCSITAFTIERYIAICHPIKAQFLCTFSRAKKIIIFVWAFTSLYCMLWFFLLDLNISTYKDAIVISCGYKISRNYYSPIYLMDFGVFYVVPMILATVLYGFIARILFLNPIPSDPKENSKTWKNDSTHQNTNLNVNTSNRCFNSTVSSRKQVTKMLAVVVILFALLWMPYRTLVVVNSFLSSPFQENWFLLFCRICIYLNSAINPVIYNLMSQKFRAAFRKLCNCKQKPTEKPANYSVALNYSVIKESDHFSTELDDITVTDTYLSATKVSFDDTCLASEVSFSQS
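Enhancer read-out: after compound pinning and an initial kinetic agonist-mode read, an EC20 of TRH (10 nM final) was injected and fluo-8 calcium signal (Ex 480/Em 530) followed at 1 s/cycle for 100 cycles in TRHR-expressing cells.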
D1 antag – Antagonist of Human D 1 Dopamine Receptor: qHTS. D(1A) dopamine receptor (Homo sapiens), P21728. HEK293 TREx D1 cells, calcium flux, dopamine EC80; active compounds read low. activity change, negative = inhibition, % at 10 µM. actives 3.2% (n = 360,000). AID 504652, 2011; in the data active = activity change below about -30%
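HEK293 T-REx cells expressing inducible, force-coupled D1 receptor; no-wash Ca dye, 30–90 min RT. Cmpd → 180 s read at 1 Hz → EC80 DA → 180 s read.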
D1 ag – Allosteric Agonists of the Human D1 Dopamine Receptor: qHTS. D(1A) dopamine receptor (Homo sapiens), P21728. HEK293 T-REx D1 cells, calcium flux, agonist mode. activation, % at 2 µM. actives 1% (n = 360,000). AID 504660, 2011
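Tetracycline-induced HEK293 TREx D1 cells, force-coupled to calcium signalling, were dye-loaded with a no-wash calcium kit. Compound was pin-added after a 10 s baseline. Fluorescence was read kinetically at 1 cycle/s for 180 s, with calcium rises flagged as agonism.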
D1 PAM – Potentiators of Human D1 Dopamine Receptor: qHTS. D(1A) dopamine receptor (Homo sapiens), P21728. HEK293 TREx D1 cells, calcium flux, dopamine EC20 potentiation. potentiation, % at 10 µM. actives 0.036% (n = 360,000); in the data active = potentiation above about 30%
TRHR ag – qHTS for Small Molecule Agonists and Allosteric Enhancers of Human TRH Receptor: Primary Screen for Agonists; TRHR cells, calcium flux fluo-8, FDSS agonist mode; Thyrotropin-releasing hormone receptor (Homo sapiens), P34981; activation, % at 2 µM; actives 0.18% (n = 360,000)
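Read-out: compound-evoked intracellular calcium rise in TRHR cells, fluo-8 dye, kinetic FDSS fluorescence at 1 s/cycle following a 10-cycle baseline. Cells cultured overnight before dye loading (30 min–1.5 h, RT).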
LDHA inh – qHTS assay for inhibitors of human lactate dehydrogenase. L-lactate dehydrogenase A chain (Homo sapiens), P00338. purified LDHA, NADH/diaphorase-resazurin fluorescence; active compounds read low. activity change, % (values are at about 110 or 230 µM). actives 0.15% (n = 480,000). AID 1347041, 2019; in the data active = activity change below about -30%
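Human LDH5 at 2 nM final in Tris HCl pH 7.4 with 0.06 mM NADH and 0.2 mM pyruvate, reacted 5 minutes at room temperature. Remaining NADH coupled via diaphorase/resazurin; resorufin fluorescence read at 0 and 20 minutes, normalized to enzyme-free and DMSO wells.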
Each line names hits and unclear results; the compound was inactive in the other large screens; ! = repeats disagree. The list is not random: actives were taken first. Their share in the collection is about 3.6%. Rule as the data show it, unless noted: active = activation above about 30%; inactive = the rest.

Cc1nc2ccccc2n1S(=O)(=O)c1ccc(Br)cc1	D1 antag -44
CN(C)/C=C(\C#N)C(=O)N/N=C/c1ccccc1	D1 antag -31
O=C(NCCN1CCN(c2ccccc2)CC1)Nc1ccccc1Br	D1 antag -33!
O=C(CCCN1C(=O)CCC1=O)Nc1ccc(Br)cc1F	D1 antag -32
Cc1cc(OCC(=O)OCC(=O)NC2CCCC2)ccc1Cl	D1 antag -36
O=C(c1ccc(Cl)cc1)C1CCCN(Cc2cccn2-c2cccnc2)C1 (stereo not drawn)	TRHR PAM 33
CCc1ccccc1Oc1ccc(S(=O)(=O)N2CCN(C)CC2)cn1	TRHR PAM 40
Cc1ccc(C(=O)Nc2ccccc2C(F)(F)F)c(Cl)c1	none (no result: TRHR PAM, D1 antag, D1 ag, D1 PAM, TRHR ag)
Cc1ccc(N=Cc2sc(O)c3ccccc23)cc1	D1 antag -39.0, D1 ag 302.2, TRHR ag 66.4
Cc1ccc(C)c(OCCC(=O)N2CCN(S(=O)(=O)c3ccc([N+](=O)[O-])cc3)CC2)c1	D1 antag -33
O=C(NCCN1CCN(c2ccccc2)CC1)Nc1ccc(Cl)cc1	D1 antag -32, D1 ag 30
COc1ccccc1N=Nc1[nH]c2ccc(C)cc2c1O	TRHR PAM 34
Cc1ccc(S(=O)(=O)N2CCC(c3ccncc3)CC2)c(C)c1	D1 antag -34
Cc1cc(Oc2cc(C#N)c(C#N)cc2Oc2cc(C)c(Cl)c(C)c2)cc(C)c1Cl	none (no result: TRHR PAM, D1 antag, D1 ag, D1 PAM, TRHR ag)
CC1(C)CC(=O)C/C(=N/NC(=O)c2ccccc2)C1	none (no result: TRHR PAM, D1 antag, D1 ag, D1 PAM, TRHR ag)
CCN(CC)CCNC(=O)c1ccccn1	D1 antag -31.6
N#Cc1cc2c(nc1N1CCN(C(C(=O)O)c3c[nH]c4cc(F)ccc34)CC1)CCCC2 (stereo not drawn)	none (no result: TRHR PAM, D1 antag, D1 ag, D1 PAM, TRHR ag)
O=C(CSc1n[nH]c(-c2cccs2)n1)N1CCCC1	none (no result: TRHR PAM, D1 antag, D1 ag, D1 PAM, TRHR ag)
O=C(NCCN1CCCCC1)c1ccco1	none
O=[N+]([O-])c1ccc(N2CCN(CCOc3nonc3-c3ccccc3)CC2)c(Cl)c1	none
CCN(C(=O)COC(=O)c1ccccc1NCCO)c1cccc2ccccc12	D1 antag -43
O=C(/C=C/c1ccc(N(c2ccccc2)c2ccccc2)cc1)c1cccc(C(F)(F)F)c1	none (no result: TRHR PAM, D1 antag, D1 ag, D1 PAM, TRHR ag)
COc1cc(C)cc2oc(=O)c(CC(=O)NCCCn3ccnc3)c(C)c12	none (no result: TRHR PAM, D1 antag, D1 ag, D1 PAM, TRHR ag)
COc1ccccc1NC(=O)Cn1c(=O)c(CNc2ccccc2)cc2cc(OC)c(OC)cc21	D1 ag 69
CC(=C/c1ccccc1)/C=N/n1c(-c2ccncc2)n[nH]c1=S	none (no result: D1 antag)
Cc1onc(-c2ccccc2)c1C(=O)NNC(=S)NC(=O)c1ccc(Cl)cc1Cl	D1 ag 308, TRHR ag 35
O=C(NCc1ccc(F)cc1)c1ccc(Nc2ncc(-c3cccc(F)c3)cn2)cc1	none (no result: TRHR PAM, D1 antag, D1 ag, D1 PAM, TRHR ag)
Clc1ccc(Cl)c(Oc2ccc3nnnn3n2)c1	none (no result: TRHR PAM, D1 antag, D1 ag, D1 PAM, TRHR ag)
Nc1sc2c([n+]1CCCS(=O)(=O)[O-])CCCC2	D1 antag -31
CSc1ccc(C(=O)C2CCCN(Cc3cccn3-c3cccnc3)C2)cc1 (stereo not drawn)	none
COc1ccc(-c2cc3ccccc3nc2N)cc1OC	D1 antag -38.1
O=C(Nc1cccc(F)c1)c1ccc2snnc2c1	D1 antag -31
O=C(NCc1ccc(F)cc1)c1cccc2c1C(=O)c1ccc(N3CCOCC3)cc1S2(=O)=O	D1 ag 42 (no result: D1 antag)
COc1cc(/C=C2/C(=O)NN(c3cccc(C)c3)C2=O)cc([N+](=O)[O-])c1O	none
Cc1nn(-c2ccccc2)c(-n2cccc2)c1C(=O)NCc1ccccc1Cl	none
Cc1onc(-c2ccccc2)c1C(=O)NNC(=O)c1ccccc1	none
Cc1cccc(C(=O)NC(=S)Nc2ccccc2C(F)(F)F)c1	TRHR PAM 32
CCOc1ccc(N(C)S(=O)(=O)c2ccc3[nH]cc(C(=O)NCC(OC)OC)c(=O)c3c2)cc1	none
CC1CCN(c2ccc3c(c2)S(=O)(=O)c2cccc(C(=O)NCc4ccc(F)cc4)c2C3=O)CC1	D1 ag 337, TRHR ag 78
COCCNC(=O)NC(=O)CN(C)c1ccccc1	none (no result: TRHR PAM, D1 antag, D1 ag, D1 PAM, TRHR ag)
O=C(CSc1nnc(N2CCOCC2)n1-c1cccc(F)c1)Nc1ccc2c(c1)CCC2	none (no result: TRHR PAM, D1 antag, D1 ag, D1 PAM, TRHR ag)
O=C1NC(=S)N/C1=C\c1ccc(Oc2ccc(C(F)(F)F)cc2[N+](=O)[O-])c(Cl)c1	D1 antag -52
CCC1Oc2cc(S(=O)(=O)N(C)CC(=O)N3CCCc4ccccc43)c(C)cc2NC1=O (stereo not drawn)	none (no result: TRHR PAM, D1 antag, D1 ag, D1 PAM, TRHR ag)
COc1ccc(CNCc2cccc(Oc3ccccc3)c2)cc1	D1 ag 88
O=C(Cn1cncn1)N/N=C/c1ccccc1Cl	TRHR PAM 32
O=C(Nc1ccc(OC(F)(F)F)cc1)C1CC(c2ccc(F)cc2)=NO1 (stereo not drawn)	D1 antag -35
CCCc1nc2nc(C)cc(Nc3c(C)cc(C)cc3C)n2n1	none (no result: TRHR PAM, D1 antag, D1 ag, D1 PAM, TRHR ag)
CC(NCC(O)COC1CCC(C(C)(C)C)CC1)c1ccccc1 (stereo not drawn)	D1 ag 112
Cn1c(=O)n(C)c2cc(N3CCOCC3)c(NC(=O)c3ccccc3Br)cc21	D1 antag -43
COc1ccc(Nc2ccc(OC)cc2)cc1	none
CCc1cc2c(COC(=O)c3c(C)noc3C)cc(=O)oc2cc1O	TRHR PAM 33
Cc1cc(C)nc(SCC(=O)c2ccc(O)cc2O)n1	D1 antag -43
CC(C)(C)c1ccc(OCCC(=O)OCC(=O)NC2CCCCC2)cc1	D1 antag -44
COc1ccc(S(=O)(=O)Cc2ccc(C(=O)N3CCC(C(N)=O)CC3)o2)cc1	none
CN(C)S(=O)(=O)c1ccc(Cl)c(NC(=O)CSc2nnnn2-c2ccc(O)cc2)c1	D1 antag -32
CCOC(=O)/C(C#N)=C/c1cc(C)n(-c2ccc(C)cc2)c1C	D1 antag -75
